# Data taken from the supplement of paper PMC10681739.
# Tests used:
# ETS1 = target: T1, ETS1 (UniProt P14921); assay: ETS1 binding intensity (PBM fluorescence), ETS1 alone (arbitrary fluorescence units); higher = stronger binding; details: ETS1 concentration 1 nM; RUNX1 concentration 0 nM
# T1 sequence: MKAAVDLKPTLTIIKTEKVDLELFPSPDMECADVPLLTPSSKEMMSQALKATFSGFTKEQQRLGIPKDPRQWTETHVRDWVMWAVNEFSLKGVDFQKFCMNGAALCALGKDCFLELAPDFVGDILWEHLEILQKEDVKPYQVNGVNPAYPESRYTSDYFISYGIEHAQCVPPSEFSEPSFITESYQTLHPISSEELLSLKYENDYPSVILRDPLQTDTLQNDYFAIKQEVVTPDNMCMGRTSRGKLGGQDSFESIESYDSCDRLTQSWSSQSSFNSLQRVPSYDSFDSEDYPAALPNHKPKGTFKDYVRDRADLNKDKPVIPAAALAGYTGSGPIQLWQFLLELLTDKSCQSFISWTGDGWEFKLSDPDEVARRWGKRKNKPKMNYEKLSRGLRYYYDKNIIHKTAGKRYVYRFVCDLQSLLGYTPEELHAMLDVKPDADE
# RUNX1 [1] = target: RUNX1 (UniProt Q01196); assay: RUNX1 binding intensity (PBM fluorescence), RUNX1 alone (arbitrary fluorescence units); higher = stronger binding; details: RUNX1 concentration 2 nM; ETS1 concentration 0 nM
# Method: (§1)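 Cooperative gcPBM on 36-bp genomic probes with neighbouring ETS1 and RUNX1 sites. Recombinant human RUNX1 (2 nM) was incubated alone or with ETS1 (25 nM) and detected with anti-RUNX1 antibody plus Alexa488 secondary. Values are medians over 4 replicate spots; the RUNX1+ETS1 data were normalised to the RUNX1-only data. The probes sit in constant array flanks that are not printed.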
# RUNX1 [2] = target: RUNX1 (UniProt Q01196); assay: RUNX1 binding intensity (PBM fluorescence) in presence of ETS1, normalised to RUNX1-only experiment (arbitrary fluorescence units); higher = stronger binding; details: RUNX1 concentration 2 nM; ETS1 concentration 25 nM
# Method: as §1
# 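Wherever RUNX1 binding intensity (PBM fluorescence) in presence of ETS1, normalised to RUNX1-only experiment is given: Full-length recombinant human ETS1 or RUNX1 bound to double-stranded 36-bp genomic probes on microarrays, detected by protein-specific primary antibody and Alexa488 secondary, spot fluorescence as median of four replicate spots.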
# 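Wherever RUNX1 binding intensity (PBM fluorescence), RUNX1 alone is given: Full-length recombinant human RUNX1 bound to double-stranded 36-bp genomic probes on a high-density microarray, scored as Alexa488 fluorescence per spot via anti-RUNX1 antibody, median of four replicate spots.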
# Chain of RUNX1 (Q01196 whole entry): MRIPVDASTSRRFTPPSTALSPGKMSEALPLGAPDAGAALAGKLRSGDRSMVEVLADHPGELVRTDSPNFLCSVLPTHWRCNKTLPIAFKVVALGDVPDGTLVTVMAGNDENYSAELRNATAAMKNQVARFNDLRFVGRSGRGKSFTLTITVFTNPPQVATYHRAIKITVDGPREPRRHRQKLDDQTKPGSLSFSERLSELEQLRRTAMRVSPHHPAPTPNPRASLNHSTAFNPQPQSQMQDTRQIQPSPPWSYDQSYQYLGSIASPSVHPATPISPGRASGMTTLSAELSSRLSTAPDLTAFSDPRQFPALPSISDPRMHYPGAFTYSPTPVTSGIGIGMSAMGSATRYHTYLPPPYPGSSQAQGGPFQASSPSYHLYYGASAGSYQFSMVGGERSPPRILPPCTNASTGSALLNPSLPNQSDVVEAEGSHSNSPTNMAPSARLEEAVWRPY
Sequence,ETS1 binding intensity (ETS1),RUNX1 binding intensity (RUNX1 [1]),RUNX1 binding intensity (RUNX1 [2])
CTGTGACACGTGCGGAAGCTGTGGTAAGTGCATCCA,1130,840,984
GTGGGGCAGGATGTGCTTGCCTGGCTGCGGTTGGAC,2170,877,2230
AATCTGAAACAGGAAATAAGTCTGTGGTTGTGTGTT,7070,833,1540
ACAAGGACTTCCGCCTCCCTGCGGTCCCTCCCCTAC,965,1110,2720
AGTTACAGTAAAGGATGTGGTGAAACAGATGTTTAT,847,781,923
CCATCCAGGAAGCTTATGGTGCAACCGCAGTGTGCC,483,943,1620
GTTTTCAAGGCAGGAAGTGGCTGTGGTGGCACGGAG,13700,789,1570
AACAGTTGCATAGGAAGTGGTCAGCTCTCCTCCACC,1260,828,999
CCCATTTCCTGCTCTCCAGAGTTAACCACTGAAGTC,815,1440,3490
AGTAGAGGAGGAAGTTAAATGTGGTTTTCTGGGTGG,864,857,1130
TCTGGCTTCCTGTCTTAATAGGGCTTTGTGGTGTGC,762,832,2040
CCTGGTCCGGAAGCGCTGTCCCCGCCTCCCGCATAG,1950,822,1430
TGTGTATGAGAACGGATATAGGTGGTTTTATAAGGA,1890,756,941
GCGCGGACAGAGAAAGGATGTGGTATAGCAGAAAGT,1500,727,884
GCAGTCAGAAGGTGCGGATGCGGTAAGGTATGCGCT,1130,835,1270
GTCTGCTTAAAAACAGGAAACCACATATCTCCACCC,3670,1600,1990
TTCAGGAAATGCAAACGGCTGCAGAGACCGCAGAGG,499,793,1090
GCAGAGTTTACAACAGGATGTGGTTATTGGCGCTGC,8870,777,4380
CCAGGCGGAAGCGGCCGGGAGTAGCGCTGCGGTTGG,631,817,1610
GCGCGGGCAACTTCCGGTGTGGGTGACGAGTGGTGG,10900,778,2700
CCTGCGGATCACGGAAGTGGCTGCGGTCGGCGCCAT,2160,1360,4890
CCTGTTGATAAAACAGGATGTGGTAAAGAAGCTGGC,9030,830,10300
CAGCCTTGCCGGAAGGCAGAGTTTGTGGTCAGACCG,1090,1330,2500

Sequence,ETS1 binding intensity (ETS1),RUNX1 binding intensity (RUNX1 [1]),RUNX1 binding intensity (RUNX1 [2])
TGCAGTCGTGAAAAAGGAAGTGGTTAAAGTGGCTAC,3680,753,1600
GGCCGGCTTCCGGGGCGGGTGGAAAGGAGCCACAAG,501,750,1260
ATGAGCTATTTCCTGCCTTGTGGTCAGAGCCAGACT,1640,1050,4330
TCCCACTGCGACGGAAGCACAGCGGTTAAGATTGCA,821,792,910
TTCACTTCCACCACTTCCTGTGGGTTTTGTTCATCC,3090,1530,5560
TTCTTCACTTCCTTCTCTCCGTGGTTTCGCCATTAG,513,2260,3130
GAGGGGGAGGTTTCCGGGGCCTGTGGTTACTACACT,438,943,1910
GCAGTTTCAAGAGGATGTGGTCTCTTTCACTGCCTG,1160,724,1080
CACTTCCTGTCAAAGCCAGTTCCTTAACCGCTTAGG,1610,948,2930
TCTGTCGTCCCACTTCCTGCTGCGGTTTCCACCTCG,3340,8620,21300
GAAAGCTGCACTATTTCCTGAGGTTAGAGGTTTAAA,522,815,1040
GGTGCCTGGGGAGGATGTGGGCTGACTGGGAGGGGT,870,869,974
CATGGGGAGGAGGAAGTGGTGGCGGCCGCAGGCCAG,1040,799,1070
AACAGGAAGTGGTCTTAGAGATCATGCGGTTCAGAG,2220,787,2350
TTGGAAACAGACAGGAAGCCACAGGCAGTAAACATT,3300,753,978
CAGGCACACATCCGGGAGCGGCCTGCGCCGCAAGGC,608,773,1560
GAGGACTTCCGGGTGGGTGTGATATCTGCGGGCCCG,848,760,1940
TTTCCTCGGATTCCCGGATGTGGGTGAGTTCATTTG,5690,809,2000
ATCTTTTGATGAGGATGTGGTTTCCAGGCAGGTGCT,836,902,1620
CCTCAAAACCCGGAAACGCCTTGCGGGGCAGTGTGG,3330,789,1400
GGCCGTTCTTCCGCCTGCAGGGTGGTCAGCGGAGGT,571,712,1010
CTGAAACAGGAAGCTGAGGGTGCGGTTGGGGGAGGA,2210,811,1520
GACAGACCTTAGGAAGTCGCGGTTTCATCAGGGCTT,422,916,1220
